Measured values from PubChem BioAssay AID488890 (Southern Research Specialized Biocontainment Screening …, 2010).
The campaign covered roughly 320,000 compounds. About 1,300 (0.41%) were called active. Not shown: some 3% with an inconclusive outcome. How the calls were made is not given here. These entries were drawn from the full list. Results with a measured potency or affinity are listed apart.

assay: growth inhibition of non-replicating M. tuberculosis (AID 488890); details: Mycobacterium tuberculosis non-replicating, at 25 µM, stronger effect = higher value;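 further: plate controls were DMSO cells for no effect and high antibiotic wells for full effect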

Row | SMILES | inhibition [%]
1 | CCC(NC(=O)c1cc(COc2cncc(Cl)c2)on1)c1ccc(C)cc1 (configuration not stated) | 61.6
2 | CCC(NC(=O)c1cc(COc2cncc(Cl)c2)on1)c1ccncc1 (configuration not stated) | 21.9
3 | COCCCN1C(=O)C(=O)/C(=C(/O)c2ccc(OC(C)C)cc2)C1c1ccc(O)c(OC)c1 (configuration not stated) | -2.98
4 | CCc1cc2cccc(C)c2nc1SCC(=O)NNC(=O)c1ccco1 | -10.6
5 | C=CCn1c(O)c(C(C)=Nc2ccc(NC(C)=O)cc2)c(=O)[nH]c1=O | -9.1
6 | C=CCn1c(O)c(C(C)=Nc2ccc(C(=O)O)cc2)c(=O)[nH]c1=O | 6.37
7 | O=S(=O)(Nc1ccc(Cl)c(Cl)c1)N1CCOCC1 | -2.78
8 | O=C(Nc1ccc(Cl)c(Cl)c1)C1=Cc2ccccc2OC1 | 58
9 | COc1ccc(S(=O)(=O)N2CCCCCC2)cc1NC(=O)CN1C(=O)CNC1=O | 13.3
10 | CCNC(=O)C(=O)NCC(c1cccs1)S(=O)(=O)c1ccc(C)cc1 (configuration not stated) | 2.12
11 | CN(C)c1cc[n+](CC(=O)Nc2ccc(Cl)cc2)cc1 | 9.15
12 | O=C(O)c1ccccc1-c1nc2cc(Cl)ccc2c(=O)n1O | -1.37
13 | CCc1nc2ccc(Br)cc2c(=O)n1-c1ccccc1C(F)(F)F | 26.9
14 | COc1ccccc1-c1nc2cc(Cl)ccc2c(=O)n1O | 9.28
15 | O=c1c2cc(Br)ccc2nc(-c2ccccc2)n1O | 78.6
16 | O=C(OCn1nnc2ccccc2c1=O)c1ccc(S(=O)(=O)N2CCOCC2)cc1 | 33.4
17 | Cc1nn(-c2ccccc2)c(C)c1NC(=O)COC(=O)c1ccccc1OC(F)F | 9.15
18 | COc1ccc(NC(=O)C(c2ccccc2)c2ccccc2)c(OC)c1 | -2.93
19 | Nc1nc2nc(SCC(=O)N3CCCc4ccccc43)[nH]c2c(=O)[nH]1 | 0.84
20 | CN(C)CCn1c2c(c(SCC(=O)Nc3ccc4c(c3)OCCO4)nc1=O)CCC2 | -16.4
21 | O=C(OCCCN1C(=O)c2ccccc2C1=O)c1ccco1 | 10.6
22 | O=C(COC(=O)c1cc([N+](=O)[O-])ccc1Cl)NC1CCCC1 | 73.8
23 | Cc1ccc(C(=O)OCC(=O)NC2CCCCC2)o1 | 36.7

Row | SMILES | inhibition [%]
24 | O=C(CNC(=O)c1ccc(Br)o1)NC1CCCCCC1 | -0.81
25 | O=C(OCCN1C(=O)c2ccccc2C1=O)c1ccco1 | 15.3
26 | O=C(COC(=O)c1ccc(Br)cc1)NC1CCCC1 | 46.5
27 | Nc1c(Cl)cc(Cl)cc1C(=O)OCC(=O)N1CCOCC1 | 17.1
28 | CC1CCN(C(=O)COC(=O)c2cc(Cl)cc(Cl)c2N)CC1 | 78.5
29 | CCc1ccc(CNC(=O)CN2C(=O)COc3ccccc32)cc1 | 14.8
30 | COc1ccc(S(=O)(=O)N2CCCC2CNC(=O)C(=O)NCc2ccc3c(c2)OCO3)cc1 (configuration not stated) | 10.3
31 | COC(=O)CCC(=O)OC1(C)C(=O)C=C2C=C(C3CC3)N(C3CCCC3)C=C2C1=O (configuration not stated) | 21.8
32 | NC1=NC(=O)/C(=C/c2ccc(-c3ccc(S(N)(=O)=O)cc3)o2)S1 | -4.9
33 | Cc1ccc2c(C(=O)CN3CCN(C(=O)c4ccco4)CC3)c(C)[nH]c2c1 | 14
34 | O=C(NC1CCCCC1)C(c1cccnc1)N(C(=O)c1ccc(Cl)nc1)C1CCCCC1 (configuration not stated) | 20.7
35 | O=C(NC(=S)Nc1ccc2[nH]c(=O)[nH]c2c1)c1ccccc1[N+](=O)[O-] | -4.02
36 | CCNC(=O)CSc1nnc(-c2ccccc2)n1-c1ccc(OCC)cc1 | 12
37 | O=C1CSC(=Nc2cccc([N+](=O)[O-])c2)N1 | 17.5
38 | O=C(COC(=O)c1ccc(Br)o1)NCCNC(=O)COC(=O)c1ccc(Br)o1 | 0.38
39 | O=C(COC(=O)c1ccc([N+](=O)[O-])o1)NCCCc1ccccc1 | 73.4
40 | O=C(OCC(=O)N1CCCC1)c1cccc(Br)c1 | 67.8
41 | O=C(OCC(=O)N1CCCC1)c1cc([N+](=O)[O-])ccc1Cl | 67.6
42 | Nc1cccc(CP(=O)(c2ccccc2)c2ccccc2)c1 | 1.01
43 | COc1cc(NC(=O)c2ccccc2-n2cnnn2)cc(OC)c1 | 10.3
44 | COc1ccc(C2C(C(C)=O)=C(O)C(=O)N2c2ccc(Br)cc2)cc1 (configuration not stated) | 29.9
45 | COC(=O)CSc1nnc(-c2ccncc2)o1 | -0.32
46 | COC(=O)c1ccc(CSc2nnc(-c3ccncc3)n2Cc2ccccc2)o1 | 12.6

Row | SMILES | inhibition [%]
47 | Cc1ccc(OCC(=O)OC(C)C(=O)NC2CCCCC2C)cc1C (configuration not stated) | 65.7
48 | Cc1c(C(=O)NCc2ccccc2CN2CCCC2)oc2ccc(F)cc12 | 42
49 | Cc1nc(C)c(C(=O)Nc2ccccc2)s1 | -13.4
50 | Cc1nc(Cl)sc1C(=O)Nc1ccccc1 | -6.17
51 | COc1ccc(OC)c(NC(=O)c2nc3ccccc3s2)c1 | -0.73
52 | O=C(NCc1ccco1)c1cccnc1-c1nc2ccccc2s1 | 27.7
53 | COc1ccc(NC(=O)Nc2nc3ccccc3s2)cc1 | -4.36
54 | O=C(NCc1ccccc1)c1nc2ccccc2s1 | 79.5
55 | CN(C(=O)COC(=O)CSc1cc(Cl)ccc1Cl)c1c(N)n(Cc2ccccc2)c(=O)[nH]c1=O | 7.95
56 | COc1ccc(CC2C(=O)OC(C)(C)OC2=O)c(Cl)c1OC | -14.3
57 | CCCC1=C(C(=O)OCC)C(c2cccnc2)n2nc(C)nc2N1 (configuration not stated) | -11.9
58 | COCCn1c(=O)c2c(nc3n2CC(C)CN3CCc2ccccc2)n(C)c1=O (configuration not stated) | 22.9
59 | Cc1[nH]c(=O)[nH]c(=O)c1S(=O)(=O)N1CCN(c2ccccc2F)CC1 | -5.44
60 | COc1ccc(OC)c(C(=O)c2oc3ccccc3c2NC(C)=O)c1 | -5.83
61 | CCOC(=O)c1sc(=S)n(-c2ccc3c(c2)OCO3)c1N | 1.96
62 | N/C(=N\OC(=O)c1ccc(Cl)cc1)c1ccc(Cl)cc1 | 69.9
63 | N/C(=N\OC(=O)c1ccc(Cl)cc1)c1ccccn1 | 28.3
64 | N/C(=N\OC(=O)c1ccccc1Cl)c1cccc([N+](=O)[O-])c1 | 66.7
65 | N/C(=N\OC(=O)c1ccccc1Cl)c1ccccn1 | -3.97
66 | C=CCOC(=O)c1cn(CC)c2nc(C)ccc2c1=O | -10.5
67 | CCOC(=O)C1(Cc2cccc(Cl)c2)CCCN(C(=O)c2ccoc2C)C1 (configuration not stated) | 33.8
68 | CCOC(=O)NC(CC(=O)O)c1ccc(OC)cc1 (configuration not stated) | -4.02
69 | CCn1c(C)nc2cc(C(=O)N/N=C/c3ccc(N4CCOCC4)cc3)ccc21 | 33

Row | SMILES | inhibition [%]
70 | c1ccc2c(c1)CC(N1CCCCC1)c1ccccc1S2 (configuration not stated) | 72.9
71 | CN1CCN(C2Cc3ccccc3Sc3ccc(Cl)cc32)CC1 (configuration not stated) | 76.8
72 | CCOC(=O)C1(Cc2ccc(OC)cc2)CCN(C(=O)c2cncs2)CC1 | -27.1
73 | CCOC(=O)c1ccc(NC(=O)NCc2ccncc2)cc1 | 15.4
74 | CCc1ccc(N2C(=O)c3cc(N4CCOCC4)c([N+](=O)[O-])cc3C2=O)cc1 | 1.14
75 | O=[N+]([O-])c1ccc(CSc2nnc3ccccn23)cc1 | 1.79
76 | CCc1ccc(NC(=O)CCCn2nc(CC)n3c(cc4occc43)c2=O)cc1 | 21.1
77 | CSc1ccc(CCNC(=O)CCc2nnc3ccc(N4CCC5(CC4)OCCO5)nn23)cc1 | 11.6
78 | O=c1c2ccccc2nc(-c2ccc([N+](=O)[O-])cc2)n1-c1ccccc1 | -1.75
79 | Cc1nc2ccc(Cl)cc2c(=O)n1-c1ccc([N+](=O)[O-])cc1 | 36.5
80 | Nn1c(-c2ccccc2)nc2cc(Cl)ccc2c1=O | -0.74
81 | O=C(Nn1c(-c2ccc(Br)cc2)nc2ccccc2c1=O)c1ccc([N+](=O)[O-])cc1 | 20.4
82 | Cc1ccc(-c2nc3ccc(Cl)cc3c(=O)n2O)cc1 | 69.6
83 | COc1ccccc1-c1nc2ccc(Cl)cc2c(=O)n1O | 11.4
84 | Cc1nc2ccc([N+](=O)[O-])cc2c(=O)n1Cc1ccc(Cl)cc1 | -5.97
85 | Cc1nc2ccc([N+](=O)[O-])cc2c(=O)n1Cc1ccc(Br)cc1 | -9.44
86 | CCCNC(=O)c1ccc(Cn2c(=S)[nH]c3c([nH]c4ccc(OC)cc43)c2=O)cc1 | -43.9
87 | CC1Cc2cc(S(=O)(=O)N3CCN(c4ccccc4F)CC3)ccc2N1C(=O)C1CC1 (configuration not stated) | 31.8
88 | CC1Sc2ccc(S(=O)(=O)CCC(=O)N3CCN(c4ccccc4)CC3)cc2NC1=O (configuration not stated) | 12.1
89 | COC(=O)C1=C(C)NC(=O)CC1c1cc2c(cc1Br)OCO2 (configuration not stated) | -0.49
90 | Cc1ccccc1C(=O)N1CCN(c2ncccn2)CC1 | -10.1
91 | CCOC(=O)c1ccc(S(=O)(=O)NC2CC2)cc1 | 0.31
92 | COc1ccc(COC(=O)CN2C(=O)NC3(CC(C)CC(C)(C)C3)C2=O)cc1F (configuration not stated) | 7.47

Row | SMILES | inhibition [%]
93 | CC(C)C[C@H](NC(=O)c1nc[nH]c1C(=O)NCCCCCN)C(=O)OCc1ccccc1 | 18.5
94 | CCN(CC(=O)Nc1ccc(OC)cc1)C(=O)c1cc2c(s1)CCCCC2 | 12.4
95 | CSc1nnc(SCC(=O)Nc2ccc3[nH]c(=O)[nH]c3c2)s1 | -17
96 | COc1ccccc1NC(=O)CN1C(=O)COc2ccc(S(=O)(=O)N3CCC(C)CC3)cc21 | 9.4
97 | O=S(=O)(c1cccc2nsnc12)N1CCc2ccccc2C1 | 3.1
98 | CC1CCCN(CCOCCSc2ccccc2)C1 (configuration not stated) | 13.4
99 | Clc1ccc(SCCCN2CCCCC2)cc1 | 5.39
100 | COc1ccc(S(=O)(=O)N2CCCC(C(=O)NC3CCCCC3)C2)cc1 (configuration not stated) | -6.21
101 | CCOC(=O)CN(C#N)c1nc(C)cc(C)n1 | 1.75
102 | COC(=O)CN(C#N)c1nc(OC)nc(N(C)C)n1 | 2.2
103 | CCOc1ccccc1OCC(=O)Nc1nc2ccccc2[nH]1 | 34.2
104 | O=C(COc1ccccc1C(=O)O)Nc1cccc2ccccc12 | 15.8
105 | CCOc1ccccc1OCCCC(=O)Nc1nc2ccccc2[nH]1 | 12.7
106 | COc1ccc(Cl)cc1C(=O)Nc1nc2ccccc2[nH]1 | 62.4
107 | COc1ccc(C(=O)Nc2nc3ccccc3[nH]2)cc1OC | 22.2
108 | O=C(COc1ccccc1)Nc1nc2ccccc2[nH]1 | 75.5
109 | O=C(COc1cccc2ccccc12)Nc1cc(Cl)ccc1C(=O)O | 69.4
110 | CN(c1cccc(Cl)c1)S(=O)(=O)c1cccc(C(=O)Nc2nc3ccccc3[nH]2)c1 | 7.4
111 | CCN(CC)S(=O)(=O)c1ccc(NC(=O)c2cccs2)cc1 | -5.05
112 | O=C(COc1ccccc1C(=O)Nc1ccccc1)c1ccc(F)cc1 | 2.88
